Assay results published in PubChem BioAssay AID1159580 (chemical genetic matrix, 2015).
The whole screen tested about 5,500 compounds, of which about 2,000 (36%) were called active. Inconclusive results (about 18%) are left out. No stated cut-off is given here; in the data, active means normalized growth mostly below about 0.91 (no sharp cut-off); inconclusive means no clear call, values can overlap the other calls; inactive means mostly above about 0.92. The list shows a part of the results.

Assay: chemical genetic growth profiling, strain panel (AID 1159580);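 further: tested at 20 µM; growth read once vehicle control cultures reached saturation at 30 °C; 1 = growth at the plate median or of vehicle wells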
Details: growth OD

Measured: normalized growth

NC[C@H](O)c1ccc(O)c(O)c1
active: S. cerevisiae deletion strains, locus YMR058W, strain fet3, stronger effect = lower value 0.841
inactive: S. cerevisiae deletion strains, locus YJR066W, strain TOR1, stronger effect = lower value 0.934 | S. cerevisiae deletion strains, locus YJR075W, strain HOC1, stronger effect = lower value 1.02 | S. cerevisiae deletion strains, locus YKL009W, strain mrt4, stronger effect = lower value 1 | S. cerevisiae deletion strains, locus YKL068W, stronger effect = lower value 1.01 | S. cerevisiae deletion strains, locus YKL085W, strain MDH1 (second series), stronger effect = lower value 1.01 | S. cerevisiae deletion strains, locus YKL085W, strain MDH1, stronger effect = lower value 1.01 | S. cerevisiae deletion strains, locus YKL160W, strain elf1, stronger effect = lower value 1.02 | S. cerevisiae deletion strains, locus YKL190W, strain CNB1, stronger effect = lower value 1.01 | S. cerevisiae deletion strains, locus YKR001C, strain vps1, stronger effect = lower value 0.999 | S. cerevisiae deletion strains, locus YKR026C, strain gcn3, stronger effect = lower value 1 | S. cerevisiae deletion strains, locus YKR091W, strain srl3, stronger effect = lower value 1.01 | S. cerevisiae deletion strains, locus YLL001W, strain dnm1, stronger effect = lower value 1.02 | S. cerevisiae deletion strains, locus YLL026W, stronger effect = lower value 1.02 | S. cerevisiae deletion strains, locus YLL041C, strain sdh2, stronger effect = lower value 1 | S. cerevisiae deletion strains, locus YLR027C, strain aat2, stronger effect = lower value 1.01 | S. cerevisiae deletion strains, locus YLR039C, strain RIC1, stronger effect = lower value 1 | S. cerevisiae deletion strains, locus YLR058C, strain SHM2, stronger effect = lower value 1.01 | S. cerevisiae deletion strains, locus YLR102C, strain apc9, stronger effect = lower value 1.02 | S. cerevisiae deletion strains, locus YLR113W, strain HOG1, stronger effect = lower value 0.97 | S. cerevisiae deletion strains, locus YLR221C, strain rsa3, stronger effect = lower value 1.01 | S. cerevisiae deletion strains, locus YLR258W, strain gsy2, stronger effect = lower value 1.01 | S. cerevisiae deletion strains, locus YLR262C, strain YPT6 (second series), stronger effect = lower value 1.02 | S. cerevisiae deletion strains, locus YLR262C, strain YPT6, stronger effect = lower value 1.04 | S. cerevisiae deletion strains, locus YLR268W, strain sec22, stronger effect = lower value 1.04 | S. cerevisiae deletion strains, locus YLR320W, strain mms22, stronger effect = lower value 1.04 | S. cerevisiae deletion strains, locus YLR330W, strain CHS5, stronger effect = lower value 1.01 | S. cerevisiae deletion strains, locus YLR342W, strain FKS1 (second series), stronger effect = lower value 1.01 | S. cerevisiae deletion strains, locus YLR342W, strain FKS1, stronger effect = lower value 1.01 | S. cerevisiae deletion strains, locus YLR357W, strain rsc2, stronger effect = lower value 0.938 | S. cerevisiae deletion strains, locus YLR370C, strain arc18, stronger effect = lower value 1.01 | S. cerevisiae deletion strains, locus YLR371W, strain rom2, stronger effect = lower value 1.03 | S. cerevisiae deletion strains, locus YLR384C, strain iki3, stronger effect = lower value 1 | S. cerevisiae deletion strains, locus YLR418C, strain cdc73, stronger effect = lower value 1 | S. cerevisiae deletion strains, locus YML016C, strain PPZ1, stronger effect = lower value 1 | S. cerevisiae deletion strains, locus YML032C, strain rad52, stronger effect = lower value 1.02 | S. cerevisiae deletion strains, locus YML120C, strain ndi1, stronger effect = lower value 1 | S. cerevisiae deletion strains, locus YML124C, strain tub3, stronger effect = lower value 1.01 | S. cerevisiae deletion strains, locus YMR078C, strain ctf18, stronger effect = lower value 1.02 | S. cerevisiae deletion strains, locus YMR125W, strain sto1, stronger effect = lower value 0.952 | S. cerevisiae deletion strains, locus YMR129W, stronger effect = lower value 0.993 | S. cerevisiae deletion strains, locus YMR205C, strain PFK2, stronger effect = lower value 1.06 | S. cerevisiae deletion strains, locus YMR223W, strain ubp8, stronger effect = lower value 0.99 | S. cerevisiae deletion strains, locus YMR231W, strain pep5, stronger effect = lower value 0.995 | S. cerevisiae deletion strains, locus YMR263W, strain SAP30, stronger effect = lower value 1.01 | S. cerevisiae deletion strains, locus YMR307W, strain GAS1, stronger effect = lower value 0.979 | S. cerevisiae deletion strains, locus YNL067W, strain RPL9B, stronger effect = lower value 1.01 | S. cerevisiae deletion strains, locus YNL071W, strain lat1, stronger effect = lower value 0.997 | S. cerevisiae deletion strains, locus YNL183C, strain NPR1, stronger effect = lower value 0.948 | S. cerevisiae deletion strains, locus YNL209W, strain ssb2, stronger effect = lower value 0.999 | S. cerevisiae deletion strains, locus YNL233W, strain BNI4, stronger effect = lower value 1.01 | S. cerevisiae deletion strains, locus YNL248C, strain rpa49, stronger effect = lower value 0.978 | S. cerevisiae deletion strains, locus YNL250W, strain rad50, stronger effect = lower value 1.01 | S. cerevisiae deletion strains, locus YNL271C, strain bni1, stronger effect = lower value 1.01 | S. cerevisiae deletion strains, locus YNL298W, strain CLA4, stronger effect = lower value 1 | S. cerevisiae deletion strains, locus YNL307C, strain MCK1, stronger effect = lower value 1.02 | S. cerevisiae deletion strains, locus YNL322C, strain KRE1 (second series), stronger effect = lower value 1.01 | S. cerevisiae deletion strains, locus YNR049C, strain mso1, stronger effect = lower value 1.01 | S. cerevisiae deletion strains, locus YNR052C, strain pop2, stronger effect = lower value 1.01 | S. cerevisiae deletion strains, locus YOL006C, strain TOP1, stronger effect = lower value 0.941 | S. cerevisiae deletion strains, locus YOL012C, strain htz1 1.04 | S. cerevisiae deletion strains, locus YOL147C, strain pex11, stronger effect = lower value 1.01 | S. cerevisiae deletion strains, locus YOR001W, strain rrp6, stronger effect = lower value 0.969 | S. cerevisiae deletion strains, locus YOR061W, strain CKA2, stronger effect = lower value 1.01 | S. cerevisiae deletion strains, locus YOR069W, strain VPS5, stronger effect = lower value 1.01 | S. cerevisiae deletion strains, locus YOR070C, strain gyp1, stronger effect = lower value 1 | S. cerevisiae deletion strains, locus YOR080W, strain dia2, stronger effect = lower value 1.01 | S. cerevisiae deletion strains, locus YOR083W, strain WHI5, stronger effect = lower value 1.05 | S. cerevisiae deletion strains, locus YOR106W, strain vam3, stronger effect = lower value 1.04 | S. cerevisiae deletion strains, locus YOR136W, strain idh2, stronger effect = lower value 1.02 | S. cerevisiae deletion strains, locus YOR144C, strain elg1, stronger effect = lower value 1.01 | S. cerevisiae deletion strains, locus YOR184W, strain ser1, stronger effect = lower value 1.06 | S. cerevisiae deletion strains, locus YOR231W, strain MKK1, stronger effect = lower value 1 | S. cerevisiae deletion strains, locus YOR265W, strain rbl2, stronger effect = lower value 1.01 | S. cerevisiae deletion strains, locus YOR270C, strain vph1, stronger effect = lower value 0.944 | S. cerevisiae deletion strains, locus YOR290C, strain snf2, stronger effect = lower value 1.01 | S. cerevisiae deletion strains, locus YOR316C, strain cot1, stronger effect = lower value 1.01 | S. cerevisiae deletion strains, locus YPL051W, strain arl3, stronger effect = lower value 0.99 | S. cerevisiae deletion strains, locus YPL078C, strain atp4, stronger effect = lower value 1.01 | S. cerevisiae deletion strains, locus YPL106C, strain sse1, stronger effect = lower value 1 | S. cerevisiae deletion strains, locus YPL240C, strain hsp82, stronger effect = lower value 0.994 | S. cerevisiae deletion strains, locus YPL241C, strain CIN2, stronger effect = lower value 1.01 | S. cerevisiae deletion strains, locus YPL256C, strain CLN2, stronger effect = lower value 0.961 | S. cerevisiae deletion strains, locus YPR119W, strain clb2, stronger effect = lower value 1.02 | S. cerevisiae deletion strains, locus YPR141C, strain kar3, stronger effect = lower value 1.01 | S. cerevisiae deletion strains, locus YPR163C, strain tif3, stronger effect = lower value 1.01 | S. cerevisiae deletion strains, locus YPR167C, strain met16, stronger effect = lower value 1.02 | S. cerevisiae deletion strains, strain wtn01, stronger effect = lower value 1.02 | S. cerevisiae strains, strain wild type, stronger effect = lower value 1.01
